From PubChem BioAssay (NCI)
About 79,000 compounds went through this panel and 15% of them were active in at least one assay; those are over-represented in the sample as a whole. Unmarked numbers belong to inactive results. Calls of active or inactive are those of the source. No stated cut-off is given here; in the data, active means growth inhibition above about 70%; inactive means the rest.

Assays:
[1] = NCI Yeast Anticancer Drug Screen. Data for the rad52 strain (AID 147);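 further: 0% = growth of vehicle-treated control cultures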; details: S. cerevisiae rad52 mutant growth inhibition, stronger effect = higher value
Summary of the method: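 Screen used a yeast mutant impaired in DNA repair. After compound exposure, growth was measured. Values reflect inhibition compared with vehicle-treated cells.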

[2] = NCI Yeast Anticancer Drug Screen. Data for the wt1 strain (AID 149);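 further: 0% = growth of vehicle-treated wt1 cultures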; details: S. cerevisiae wt1 strain (SPY 50644) growth inhibition, stronger effect = higher value
Summary of the method: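 The wt1 strain was treated with compounds, and growth was compared with vehicle-treated cultures to give inhibition.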

[3] = NCI Yeast Anticancer Drug Screen. Data for the rad50EPP+ strain (AID 151);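 further: 0% = growth of vehicle-treated control cultures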; details: S. cerevisiae rad50 mutant strain, stronger effect = higher value
Summary of the method: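 Exposing the rad50EPP+ strain to each compound, growth was compared with vehicle-only cultures to give inhibition.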

[4] = NCI Yeast Anticancer Drug Screen. Data for the mgt1 strain (AID 153); details: S. cerevisiae mgt1 mutant growth inhibition, stronger effect = higher value
Summary of the method: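 Genetically defined yeast (mgt1) treated with compound; inhibition of growth expressed against vehicle-treated controls.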

[5] = NCI Yeast Anticancer Drug Screen. Data for the rad50 strain (AID 155);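 further: 0% = growth of vehicle-only cultures of the same strain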; details: S. cerevisiae rad50 strain growth inhibition, stronger effect = higher value
Summary of the method: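 Cells are treated with compound, grown, and their growth is then scored against vehicle-only cultures of the same repair-deficient yeast strain.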

[6] = NCI Yeast Anticancer Drug Screen. Data for the mec2-1 strain (AID 157); details: S. cerevisiae mec2-1 strain, stronger effect = higher value
Summary of the method: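 Readout is yeast growth inhibition, normalised to vehicle-treated controls, in the mec2-1 strain exposed to compound.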

[7] = NCI Yeast Anticancer Drug Screen. Data for the rad14 strain (AID 159);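 further: 0% = growth of vehicle-treated control cultures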; details: S. cerevisiae rad14 strain growth inhibition, stronger effect = higher value
Summary of the method: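 Readout: yeast growth inhibition, referenced to vehicle-only cultures. Strain bears a defined alteration in DNA damage repair.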

[8] = NCI Yeast Anticancer Drug Screen. Data for the sgs1 mgt1 strain (AID 161);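 further: 0% = growth of cultures given vehicle only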; details: S. cerevisiae sgs1 mgt1 strain, stronger effect = higher value
Summary of the method: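 Percent growth inhibition was derived by comparing compound-exposed mutant yeast with vehicle-exposed cultures. The strain carries alterations in DNA damage repair.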

[9] = NCI Yeast Anticancer Drug Screen. Data for the CLN2oe strain (AID 163);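 further: 0% = growth of vehicle-only control cultures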; details: S. cerevisiae CLN2oe strain, stronger effect = higher value
Summary of the method: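 Values reflect how much compound exposure reduced yeast growth, referenced to vehicle-exposed cells. Assay organism is a strain with a defined genetic change affecting cell-cycle control.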

[10] = NCI Yeast Anticancer Drug Screen. Data for the bub3 strain (AID 167); details: S. cerevisiae bub3 mutant strain, stronger effect = higher value
Summary of the method: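 Part of a panel of yeast mutants defective in DNA damage repair or cell cycle regulation. Each strain is grown with compound, and inhibition is calculated relative to solvent-treated cultures.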

[11] = NCI Yeast Anticancer Drug Screen. Data for the wt2 strain (AID 169);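 further: 0% = growth of vehicle-treated yeast cultures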; details: S. cerevisiae wt2 strain growth inhibition, stronger effect = higher value
Summary of the method: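 Values express reduction in yeast growth under compound treatment, referenced to vehicle-treated cells.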

[12] = NCI Yeast Anticancer Drug Screen. Data for the mlh1 strain (AID 171);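 further: 0% = growth of vehicle-treated control cultures of the same strain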; details: S. cerevisiae mlh1 strain growth inhibition, stronger effect = higher value
Summary of the method: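 Steps: expose the defined-mutant yeast strain to compound; expose a parallel culture to vehicle; measure growth; express compound effect as inhibition relative to the vehicle culture.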

[13] = NCI Yeast Anticancer Drug Screen. Data for the sgs1 strain (AID 173);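 further: 0% = growth of vehicle-only control cultures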; details: S. cerevisiae sgs1 mutant, stronger effect = higher value
Summary of the method: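 Treat defined-mutant yeast with compound; measure growth; calculate inhibition relative to vehicle-treated cells.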

[14] = NCI Yeast Anticancer Drug Screen. Data for the mlh1 rad18 strain (AID 175); details: S. cerevisiae mlh1 rad18 strain growth inhibition, stronger effect = higher value
Summary of the method: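 Test agents were incubated with a yeast strain of defined genotype (DNA damage repair defect). Inhibition of growth was derived by comparison with vehicle-exposed cultures.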

[15] = NCI Yeast Anticancer Drug Screen. Data for the rad18 strain (AID 177); details: S. cerevisiae rad18 mutant growth inhibition, stronger effect = higher value
Summary of the method: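 A genetically defined yeast mutant impaired in DNA damage repair was treated with test compounds, then its growth was measured against cultures receiving vehicle alone.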

[16] = at 5.0 µM (retest, dose inferred, filed as 0.5)
[17] = at 50.0 µM (retest, dose inferred, filed as 5.0)

Compound: CCCCCCCCCCCCCCN
- growth inhibition ([1]; at 1.2 µM): 8%
- growth inhibition ([1]; at 3.7 µM): 1%
- growth inhibition ([1]; at 11.0 µM): -3%
- growth inhibition ([1]; at 33.0 µM): 23%
- growth inhibition ([1]; at 100.0 µM): 98% (active)
- growth inhibition ([2]; at 1.2 µM): 4%
- growth inhibition ([2]; at 3.7 µM): -5%
- growth inhibition ([2]; at 11.0 µM): -1%
- growth inhibition ([2]; at 33.0 µM): 6%
- growth inhibition ([2]; at 100.0 µM): 98% (active)
- growth inhibition ([3]; at 1.2 µM): -9%
- growth inhibition ([3]; at 3.7 µM): 18%
- growth inhibition ([3]; at 11.0 µM): 32%
- growth inhibition ([3]; at 33.0 µM): 64%
- growth inhibition ([3]; at 100.0 µM): 97% (active)
- growth inhibition ([4]; at 1.2 µM): -2%
- growth inhibition ([4]; at 3.7 µM): 1%
- growth inhibition ([4]; at 11.0 µM): -5%
- growth inhibition ([4]; at 33.0 µM): 52%
- growth inhibition ([4]; at 100.0 µM): 99% (active)
- growth inhibition ([5]; at 1.2 µM): 11%
- growth inhibition ([5]; at 3.7 µM): 17%
- growth inhibition [5, 16]: 100% (active)
- growth inhibition ([5]; at 11.0 µM): 11%
- growth inhibition ([5]; at 33.0 µM): 52%
- growth inhibition [5, 17]: 97% (active)
- growth inhibition ([5]; at 50.0 µM): 90.3% (active)
- growth inhibition ([5]; at 100.0 µM): 98% (active)
- growth inhibition ([6]; at 1.2 µM): -10%
- growth inhibition ([6]; at 3.7 µM): -5%
- growth inhibition [6, 16]: 100% (active)
- growth inhibition ([6]; at 11.0 µM): -9%
- growth inhibition ([6]; at 33.0 µM): 38%
- growth inhibition [6, 17]: 96% (active)
- growth inhibition ([6]; at 50.0 µM): 92.1% (active)
- growth inhibition ([6]; at 100.0 µM): 99% (active)
- growth inhibition ([7]; at 1.2 µM): 20%
- growth inhibition ([7]; at 3.7 µM): 20%
- growth inhibition ([7]; at 11.0 µM): 14%
- growth inhibition ([7]; at 33.0 µM): 15%
- growth inhibition ([7]; at 100.0 µM): 99% (active)
- growth inhibition [8, 16]: -20%
- growth inhibition [8, 17]: 99% (active)
- growth inhibition ([8]; at 50.0 µM): 90.8% (active)
- growth inhibition ([9]; at 1.2 µM): 6%
- growth inhibition ([9]; at 3.7 µM): 6%
- growth inhibition ([9]; at 11.0 µM): -14%
- growth inhibition ([9]; at 33.0 µM): 37%
- growth inhibition ([9]; at 100.0 µM): 98% (active)
- growth inhibition ([10]; at 1.2 µM): 25%
- growth inhibition ([10]; at 3.7 µM): 7%
- growth inhibition [10, 16]: 31%
- growth inhibition ([10]; at 11.0 µM): 21%
- growth inhibition ([10]; at 33.0 µM): 58%
- growth inhibition [10, 17]: 99% (active)
- growth inhibition ([10]; at 50.0 µM): 90.7% (active)
- growth inhibition ([10]; at 100.0 µM): 98% (active)
- growth inhibition ([11]; at 1.2 µM): 3%
- growth inhibition ([11]; at 3.7 µM): -1%
- growth inhibition ([11]; at 11.0 µM): 4%
- growth inhibition ([11]; at 33.0 µM): 27%
- growth inhibition ([11]; at 100.0 µM): 99% (active)
- growth inhibition ([12]; at 1.2 µM): -3%
- growth inhibition ([12]; at 3.7 µM): 8%
- growth inhibition ([12]; at 11.0 µM): 2%
- growth inhibition ([12]; at 33.0 µM): 16%
- growth inhibition ([12]; at 100.0 µM): 98% (active)
- growth inhibition ([13]; at 1.2 µM): 10%
- growth inhibition ([13]; at 3.7 µM): 16%
- growth inhibition ([13]; at 11.0 µM): 19%
- growth inhibition ([13]; at 33.0 µM): 65%
- growth inhibition ([13]; at 100.0 µM): 98% (active)
- growth inhibition [14, 16]: 100% (active)
- growth inhibition [14, 17]: 97% (active)
- growth inhibition ([14]; at 50.0 µM): 91.2% (active)
- growth inhibition ([15]; at 1.2 µM): -3%
- growth inhibition ([15]; at 3.7 µM): 4%
- growth inhibition ([15]; at 11.0 µM): 5%
- growth inhibition ([15]; at 33.0 µM): 24%
- growth inhibition ([15]; at 100.0 µM): 98% (active)
